Compound activity (PubChem BioAssay)
In the library only some 1.1% were active in any assay of this set; here they are far more common.
COUP-TFII inh: inhibitors of human COUP-TFII (NR2F2); P24468; HEK293T NGFI-A luciferase reporter, luminescence; inhibition, % at 8.6 µM; actives 0.7% (n = 370,000); AID 686940;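 active = inhibition above a per-plate cutoff, mean inhibition of test wells between control levels plus 3 SD, cut at about 38% in these data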;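 note: cells cotransfected with COUP-TFII expression vector driving the NGFI-A reporter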
SRC2 inh: human SRC2 (NCOA2) inhibition; AID 651957; HEK293 GAL4-SRC2 luciferase reporter, luminescence; inhibition, % at 9 µM; actives 0.17% (n = 370,000); Q15596;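 active = inhibition above the mean inhibition of all tested compounds plus 3 SD, set per campaign, cut at about 52% in these data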
SRC1 inh: inhibitors of human steroid receptor coactivator 1 (SRC1). Q15788. inhibition, % at 3.6 µM. HEK293 GAL4-SRC1 luciferase reporter, luminescence. actives 0.12% (n = 360,000);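 active = inhibition above the campaign mean plus 3 SD, with each screening campaign given its own cutoff, cut at about 60% in these data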
NCOA3 inh: inhibitors of human steroid receptor coactivator 3 (SRC3); Q9Y6Q9; actives 0.17% (n = 360,000); HEK293 GAL4-SRC3 luciferase reporter, luminescence; inhibition, % at 3.6 µM;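 active = inhibition above a per-campaign cutoff, the mean of all compounds plus 3 SD, cut at about 60% in these data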;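 note: higher means less SRC3-driven luciferase light from the GAL4 reporter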
NR5A2 inv ag: inverse agonists of human LRH-1 (NR5A2) | inhibition, % at 3.6 µM | O00482 | actives 0.13% (n = 360,000) | HEK293T StAR-luciferase reporter, LRH-1 transfected, 24 h;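 active = inhibition above the mean inhibition of all tested compounds plus 3 SD, cut at about 73% in these data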
GalR3 antag: blocks the human galanin receptor 3; O60755; HEK293 GalR3-CNG cAMP membrane potential fluorescence; galR3 body fused to GalR1 C-terminus; inhibition, % at 3 µM; actives 0.44% (n = 360,000);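 active = inhibition above the screen-wide average plus 3 SD, cut at about 13% in these data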;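 note: forskolin and galanin both at EC90 stimulate the cells; cAMP rise reported by CNG channel membrane potential dye signal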
GalR3 conf: confirmation of human galanin receptor 3 antagonists | shares compounds with GalR3 antag | inhibition, % at 3 µM | HEK293 GalR3 CNG cAMP biosensor, membrane potential fluorescence; galR3 fused to GalR1 carboxy tail; challenged with forskolin and galanin at EC90 | actives 59% (n = 1,600);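 active = inhibition above the primary screen's cutoff, the mean inhibition of all screened compounds plus 3 SD, cut at about 13% in these data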
HEK-CNG parental: acts as nonspecific agonist in parental HEK-CNG cells; shares compounds with GalR3 antag; HEK293-CNG parental cells, cAMP membrane potential fluorescence; normalised: DMSO wells 0%, forskolin wells 100%; activation, % at 3 µM; actives 10% (n = 1,600); AID 652268; in the data active = activation above about 1.3%
Each line names hits and unclear results; the compound was inactive in the other large screens (follow-up assays come after a bar, where shown).

O=S1(=O)c2ccc(N3CCN(Cc4ccccc4F)CC3)cc2Oc2ccccc2CN1Cc1cn(Cc2ccc(C(F)(F)F)cc2)nn1	none (no result: SRC1 inh, NCOA3 inh, NR5A2 inv ag, GalR3 antag)
COc1ccc(C(=O)NC(=S)Nc2ccc(CN3CCCCC3)cc2)cc1Cl	GalR3 antag 15.3 | GalR3 conf inactive | HEK-CNG parental 9.7
COc1ccc(C2=NN(c3nc(C(=O)O)cs3)C(O)(C(F)(F)F)C2)c(OC)c1 (stereo unspecified)	GalR3 antag 66 | GalR3 conf 74 | HEK-CNG parental inactive
COc1ccccc1/C=C/c1nc2ccccc2c(=O)o1	none
CCOC(=O)[C@@]12CCCC=C1N(CCc1ccc(Cl)cc1)C(=O)[C@H]2CC(=O)NCC1CCCCC1	none (no result: SRC1 inh, NCOA3 inh, NR5A2 inv ag, GalR3 antag)
COc1ccc(CNC(=O)O[C@H]2CC[C@@]34CCCN3C(=O)CCC[C@H]4C2)cc1	none (no result: SRC2 inh, SRC1 inh, NCOA3 inh, NR5A2 inv ag, GalR3 antag)
N=c1c2c(-c3ccccc3)c(-c3ccccc3)n(Cc3ccco3)c2ncn1CCCO	none
CN(C)S(=O)(=O)c1cccc(C(=O)Nc2ccccc2[N+](=O)[O-])c1	GalR3 antag 15 | GalR3 conf inactive | HEK-CNG parental inactive
O=C(c1cccc(I)c1)N1CCC(Oc2cccnc2)CC1	none (no result: SRC1 inh, NCOA3 inh, NR5A2 inv ag, GalR3 antag)
COc1ccc(NC(=O)COc2nc3ccccc3nc2N2CCOCC2)c(OC)c1	GalR3 antag 14 | GalR3 conf inactive | HEK-CNG parental inactive
COc1cccc(-c2ccc3c(c2)[C@@H]2C[C@H]4[C@@H](CN2CC3)[C@H](C)ON4C)c1	none (no result: SRC1 inh, NCOA3 inh, NR5A2 inv ag)
Cc1c(NC(=O)C2CCCN(S(=O)(=O)c3cccc4ccccc34)C2)c(=O)n(-c2ccccc2)n1C (stereo unspecified)	none (no result: SRC1 inh, NCOA3 inh, NR5A2 inv ag, GalR3 antag)
CCOC(=O)C1=C(C)NC2=C(C(=O)c3ccccc32)C1c1ccc(O)cc1 (stereo unspecified)	GalR3 antag 20.3 | GalR3 conf inactive | HEK-CNG parental inactive
O=C(NCCN1CCOCC1)C1CCN(c2ncnc3c2sc2cccc(F)c23)CC1	GalR3 antag 15 | GalR3 conf inactive | HEK-CNG parental inactive
Cc1ccc(CSc2sc(C(=O)c3ccccc3)c(N)c2C#N)cc1	none
COc1ccc(Cn2c(/C=C/c3ccccc3)nc3ccccc32)cc1	none
CC[n+]1c(/C=C2/C=C(C)CC(C)C2)sc2ccccc21 (stereo unspecified)	none
Cc1cccc(N2CCN(S(=O)(=O)c3cc(-c4cc(C)no4)ccc3C)CC2C)c1 (stereo unspecified)	GalR3 antag 51.8 | GalR3 conf 87.8 | HEK-CNG parental inactive
Cc1nc(SCc2nc3ccc(C(=O)c4ccccc4)cc3[nH]2)c2oc3ccccc3c2n1	GalR3 antag 14 | GalR3 conf 22 | HEK-CNG parental inactive
Cc1cc(C(=O)N/N=C(\CCC(=O)O)c2cccs2)c2ccccc2n1	GalR3 antag 17 | GalR3 conf inactive | HEK-CNG parental inactive
COc1cc(NC(=O)c2ccccc2)c(C)cc1NC(=O)CSc1nnc(-c2ccccc2F)n1-c1ccc(C)cc1	none (no result: SRC1 inh, NCOA3 inh, NR5A2 inv ag, GalR3 antag)
COc1ccc(OC)c2[nH]c(=O)c(CCNC(=O)COc3ccccc3)cc12	GalR3 antag 22 | GalR3 conf 20 | HEK-CNG parental inactive
Cc1ccc(-c2nc3ncccn3c2NC(=O)Nc2ccc(F)cc2)cc1	none (no result: SRC1 inh, NCOA3 inh, NR5A2 inv ag, GalR3 antag)
CCCCN(C)CCn1c(=S)[nH]c2ncccc2c1=O	GalR3 antag 40 | GalR3 conf inactive | HEK-CNG parental inactive
CC1CCC2(CCC(=O)N2CCCO)CC1 (stereo unspecified)	none (no result: SRC1 inh, NCOA3 inh, NR5A2 inv ag, GalR3 antag)
Cc1ccc2c(c1)C(=O)C(=O)N2CC(=O)Nc1ccccc1NC(=O)c1ccccn1	GalR3 antag 20 | GalR3 conf inactive | HEK-CNG parental inactive
N#C/C(=N\Nc1cc(Cl)cc(Cl)c1)c1nnc2n1CCCCC2	GalR3 antag 15 | GalR3 conf inactive | HEK-CNG parental 1.7
Nc1ncnc2c1nc(-c1ccccc1)n2C1OC(CO)C(O)C1O (stereo unspecified)	none
C[C@@H](/C=C/C(=O)OC(C)(C)C)Sc1ccc(C(C)(C)C)cc1	none (no result: SRC1 inh, NCOA3 inh, NR5A2 inv ag, GalR3 antag)
COc1cccc2[nH]c3c(N4CCC5(CC4)OCCO5)ncnc3c12	none
Cc1cc(C)cc(Nc2c3c(nc4ncnn24)CCC3)c1	GalR3 antag 13.2 | GalR3 conf inactive | HEK-CNG parental 1.6
CC(C)CCNC(=O)C1CCN(c2cncnc2)CC1	none (no result: SRC1 inh, NCOA3 inh, NR5A2 inv ag, GalR3 antag)
CN[C@H]1C[C@H]2c3[nH]c4c(-c5ccc6c(c5)OCO6)cccc4c3CCN2C[C@H]1[C@H](C)O	none (no result: SRC1 inh, NCOA3 inh, NR5A2 inv ag, GalR3 antag)
O=S(=O)(c1cc2ccccc2s1)n1c(CN2CCOCC2)nc2ccccc21	none (no result: SRC1 inh, NCOA3 inh, NR5A2 inv ag, GalR3 antag)
Cc1ccc(NC2=C(N3CCCCC3)C(=O)c3ccccc3C2=O)cc1	none
COc1cc(C#Cc2c(-c3ccccc3OC)oc3ccccc23)cc(OC)c1	GalR3 antag 13.4 | GalR3 conf inactive | HEK-CNG parental inactive
CCN(CC(=O)NCCCN1CCOCC1)S(=O)(=O)c1ccc(F)cc1	GalR3 antag 19 | GalR3 conf inactive | HEK-CNG parental inactive
Cn1c(CNc2nc3ccccc3n2C)nc2ccccc21	GalR3 antag 15 | GalR3 conf inactive | HEK-CNG parental inactive
CC(C)Nc1nc(Cl)nc(N(C#N)CN2C(=O)c3ccccc3C2=O)n1	GalR3 antag 16 | GalR3 conf inactive | HEK-CNG parental inactive
CCN(CC)C(=O)CC[C@@H]1CC[C@]2(CCCN(Cc3cccc4ccccc34)C2)O1	none (no result: SRC1 inh, NCOA3 inh, NR5A2 inv ag, GalR3 antag)
Cc1ccc(CNC(=O)c2ccc(CNc3c(N4CCCC4)c(=O)c3=O)cc2)cc1	GalR3 antag 13 | GalR3 conf inactive | HEK-CNG parental inactive
C[C@@H]1C[C@H](O)CCCCCC(=O)Cc2cc(O)cc(O)c2C(=O)O1	none (no result: SRC1 inh, NCOA3 inh, NR5A2 inv ag, GalR3 antag)
COC(=O)c1cc(C(c2ccccc2O)C2CCCO2)n2cccc(C(C)(C)C)c12 (stereo unspecified)	none (no result: SRC1 inh, NCOA3 inh, NR5A2 inv ag, GalR3 antag)
CNC(=S)N/N=C/c1ccc(OCC(=O)Nc2c(C)cc(C)cc2C)c(OC)c1	GalR3 antag 19.1 | GalR3 conf 23.0 | HEK-CNG parental inactive
C=CCNC(=O)Nc1ccc2c(c1)[C@]1(CC(=O)N(CC(C)C)C1c1ccccc1)C(=O)N2C (stereo partly specified)	none (no result: SRC1 inh, NCOA3 inh, NR5A2 inv ag, GalR3 antag)
COc1ccc2[nH]c3c(c2c1)CCN[C@]31C(=O)N(Cc2ccccc2)c2ccccc21	none (no result: SRC1 inh, NCOA3 inh, NR5A2 inv ag, GalR3 antag)
COc1ccc(-c2cccc3[nH]c4c(c23)CCN2C(=O)[C@H]3[C@H](C)ON(C)[C@H]3C[C@@H]42)cc1	none (no result: SRC1 inh, NCOA3 inh, NR5A2 inv ag)
COc1ccccc1-c1oc2ccccc2c1-c1ccc2c(c1)OCO2	none
CCCCC(Nc1ncnc2ccccc12)C(=O)O (stereo unspecified)	none
COc1ccc([C@H]2OC(=O)C[C@H]2C(=O)N2CCN(c3ccccc3Cl)CC2)cc1OC	none (no result: SRC1 inh, NCOA3 inh, NR5A2 inv ag, GalR3 antag)
N#Cc1ccc(/C=C2\CC3(OC(=O)c4ccc(Cl)cc4)CCCN2C3)cc1 (stereo unspecified)	none (no result: SRC1 inh, NCOA3 inh, NR5A2 inv ag, GalR3 antag)
O=C(O)CNc1ncccc1[N+](=O)[O-]	GalR3 antag 17 | GalR3 conf inactive | HEK-CNG parental inactive
